# Laboratory results: PubChem BioAssay (NCATS)
# A number with no mark means an inactive call. Results filed as inconclusive are left out. Calls of active or inactive are those of the source. Unless noted, the call rests on the fitted dose curve; in most records, active means well fitted curve in the direction sought with a large enough effect; inconclusive means small, poorly fitted or top-dose-only effect, or another doubt; inactive means no such curve, though single readings can be large; an effect the other way counts as inactive or inconclusive.
# Key:
# [1] = molecular target: Lysosomal acid glucosylceramidase (Homo sapiens) (UniProt P04062); test: Glucocerebrosidase-p2 (AID 348; in the data active means potency below about 10 µM; further: potency means the concentration at half of the fitted maximal effect); details: purified GBA, blue fluorogenic substrate, 40 min
# Procedure, shortened: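 Compounds titrated from 0.6 nM upwards against 0.2 nM enzyme in pH 5.9 citric acid/KH2PO4, taurocholate, tween-20; blue fluorogenic substrate 80 uM, 40 min room temperature, stopped and read Ex 365/Em 440 for AC50.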
# [2] = AP1 Signaling Pathway (AID 357; active means well fitted curve in either direction with a large enough effect, not every such curve was filed as active; further: on the % scale 0 is the no-effect control and ±100 the full control effect); details: ME-180 AP-1-bla reporter, EGF-induced, beta-lactamase ratio, 5 h; at 7.69 µM (top of the series) unless noted
# Procedure, shortened: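 AP-1-bla ME-180 cells with beta-lactamase reporter under AP-1 response element, stimulated with EC50 EGF; compounds titrated, 5 hours at 37 degrees Celsius. CCF4 read at 460/530 nm ratio; positive and negative modulators judged by AC50.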
# [3] = NFAT Signaling Pathway (AID 444; active means well fitted curve in either direction with a large enough effect, not every such curve was filed as active;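 further: carbachol stimulus at about its EC50 of 1 µM final; on the % scale 0 is the no-effect control and ±100 the full control effect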); details: Jurkat NFAT-bla M1, carbachol, beta-lactamase ratio, 5 h; at 7.69 µM (top of the series) unless noted
# Procedure, shortened: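 Jurkat cells carrying an NFAT-driven β-lactamase reporter and co-transfected muscarinic M1 receptor were treated with compound plus carbachol (1 uM final, an EC50 level) for 5 h at 37 °C. CCF4 loading followed for 1 h at RT; 460/530 nm ratio gave %activity.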
# [4] = Stat Signaling Pathway (AID 446; active means well fitted curve in either direction with a large enough effect, not every such curve was filed as active;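 further: ME-180 cervical cancer cells given 40 pM IL-6 alongside compound; SIE-controlled beta-lactamase reporter measured as 460/530 nm FRET emission ratio; on the % scale 0 is the no-effect control and ±100 the full control effect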); details: ME-180 SIE beta-lactamase reporter, IL-6 stimulated, 5 h; at 7.69 µM (top of the series) unless noted
# Procedure, shortened: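 Screening format detects activators and inhibitors alike: ME-180 SIE-bla cells stimulated at 40 pM IL-6 for 5 hrs with compound, then dual-emission beta-lactamase read at 405 nm excitation.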
# [5] = molecular target: Glucocorticoid receptor (Homo sapiens) (UniProt P04150); test: GR-GFP Redistribution (AID 450;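 active means compounds whose dose series gives a full or clear partial fitted curve of increased nuclear translocation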; further: potency means the concentration at half of the fitted maximal effect); details: U2OS GR-GFP nuclear translocation, laser cytometry, 2 h
# [6] = molecular target: Glucocorticoid receptor (Homo sapiens) (UniProt P04150); test: GR-EFC Redistribution (AID 451; calls by dose curve; further: potency means the concentration at half of the fitted maximal effect); details: CHO-K1 GR-EFC translocation, beta-gal luminescence, 2 h
# Procedure, shortened: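 CHO-K1 cells stably expressing nuclear-localized β-gal enzyme acceptor and GR fused C-terminally to the enzyme donor fragment; ligand-driven nuclear translocation restores β-gal by complementation. Compounds titrated up to 46 uM final, 2 h at 37 °C; luminescence read.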
# [7] = molecular target: Mitogen-activated protein kinase 10 (Mus musculus) (UniProt Q61831); test: JNK3 AlphaScreen Assay (AID 530; active means well fitted curve in either direction with a large enough effect, not every such curve was filed as active;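 further: kinase came from lysate of stimulated human HepG2 cells; signal reports phosphorylation of biotinylated GST-cJun 1-79 at Ser73 with 10 µM ATP; on the % scale 0 is the no-effect control and ±100 the full control effect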); details: JNK3 lysate, c-Jun phosphorylation; series mostly up to 57.1 µM
# Procedure, shortened: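 Inhibitors reduce antibody binding to phosphorylated biotin-cJun, lowering AlphaScreen luminescence. Lysates from HepG2 cells pre-activated by IL-1beta plus TNF-alpha supplied JNK3; compounds were titrated.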
# [8] = molecular target: 3',5'-cyclic-AMP phosphodiesterase 4B (Homo sapiens) (UniProt Q07343); test: qHTS Assay for Inhibitors of PDE-IV (AID 607; active means well fitted activation curve with a large enough effect in the main read-out, with a control signal flat, not every such curve was filed as active; further: % of control where 0% means no effect); details: HEK293 ACTOne CNG channel cells, membrane potential fluorescence; series mostly up to 22.9 µM
# Procedure, shortened: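 The readout is membrane depolarisation from a cAMP-sensing CNG channel, detected with a potential dye at ex 535/em 590. Cells were HEK293-derived (endogenous PDE-IV) at 1000 cells/well, titrated up to 22.9 uM final.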
# [9] = molecular target: Dual specificity protein kinase CLK4 (Homo sapiens) (UniProt Q9HAZ1); test: qHTS Assay for Inhibitors of CDC-like Kinase 4 (ADP-Glo Assay) (AID 1771); details: recombinant CLK4, ADP-Glo luminescence; series mostly up to 80 µM; further: nearly all actives have a fitted effect of over 70% in size; further: potency means the concentration at half of the fitted maximal effect
# Procedure, shortened: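 Luminescence from ADP-Glo reports ADP produced by 25 nM Clk4 acting on 100 uM RS repeat peptide with 1 uM ATP over 1 hr at room temperature; residual ATP is depleted before ADP is converted to ATP for detection.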
# [10] = molecular target: Ubiquitin carboxyl-terminal hydrolase 1 (Homo sapiens) (UniProt O94782); test: Inhibitors of USP1/UAF1: Pilot qHTS (AID 504865); details: purified USP1/UAF1, Ub-rhodamine cleavage fluorescence; series mostly up to 54.9 µM;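 further: rhodamine fluorescence freed from ubiquitin-rhodamine substrate followed over time; top concentration of the series differs between compounds; on the % scale 0 is the no-effect control and ±100 the full control effect; nearly all actives have a fitted effect of over 35% in size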
# Procedure, shortened: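 Deubiquitinase activity followed as kinetic rhodamine fluorescence release from 150 nM Ub-Rho. 1 nM USP1/UAF1 with compound, after 15 min room-temperature preincubation, in HEPES pH 7.8 buffer containing TCEP, EDTA, BSA and Tween-20.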
# [11] = Primary qHTS for small molecule stabilizers of the endoplasmic reticulum resident proteome: Secreted ER Calcium Modulated Protein (SERCaMP) assay (AID 1508630); details: SH-SY5Y GLuc-SERCaMP (Gaussia luciferase released on ER calcium loss) secretion, thapsigargin, luminescence; series mostly up to 38.4 µM; further: on the % scale 0 is the no-effect control and ±100 the full control effect
# Procedure, shortened: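 GLuc-SERCaMP-expressing SH-SY5Y cells, pretreated 16 h with compound, are challenged with thapsigargin to empty ER calcium stores; after 4 h, coelenterazine is added directly to the medium and luminescence is imaged.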
# [12] = molecular target: Cytochrome P450 1A2 (Homo sapiens) (UniProt P05177); test: p450-cyp1a2 (AID 410; calls by dose curve; further: potency means the concentration at half of the fitted maximal effect;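 on activity change, negative = inhibition: -100% = full effect of reference inhibitor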); details: recombinant CYP1A2, luciferin-ME demethylation, luminescence; series mostly up to 57 µM
# Procedure, shortened: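 Luminescent readout of luciferin formed from Luciferin-ME by human CYP1A2; data normalized against complete inhibition by 57 uM furafylline. Enzyme 20nM, substrate 100uM at Km, 100mM KPO4 buffer, 60 min reaction at room temperature.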
# [13] = molecular target: Cytochrome P450 3A4 (Homo sapiens) (UniProt P08684); test: qHTS Assay for Activators of Cytochrome P450 3A4 (AID 885); details: recombinant CYP3A4, Luciferin-PPXE luminescence, 60 min; series mostly up to 57.1 µM; further: nearly all actives have a fitted effect of over 65% in size
# Procedure, shortened: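 Steps: enzyme/substrate mix dispensed; compound added, 10 min RT; NADPH regeneration solution added, 60 min RT; luciferin detection buffer stops reaction; 20 min later luminescence measured.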
# [14] = molecular target: Dual specificity protein kinase CLK4 (Homo sapiens) (UniProt Q9HAZ1); test: qHTS Assay for Inhibitors of CDC-like Kinase 4 (ADP-FP Assay) (AID 1795); details: Transcreener ADP fluorescence polarization; series mostly up to 50 µM;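 further: recombinant human CLK4 phosphorylating RS repeat peptide at 1 µM ATP; on the % scale 0 is the no-effect control and ±100 the full control effect; nearly all actives have a fitted effect of over 60% in size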
# Procedure, shortened: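 Kinase activity was measured as ADP production using Transcreener orange tracer (4 nM) and ADP antibody (1 ug/mL) fluorescence polarization, with ADP calculated from a calibration curve. The 1 h reaction contained 6.25 nM Clk4, 1 uM ATP and 100 uM RS peptide at pH 7.5 with Mg2+.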
# [15] = molecular target: Cytochrome P450 2C9 (Homo sapiens) (UniProt P11712); test: qHTS Assay for Inhibitors and Substrates of Cytochrome P450 2C9 (AID 883); details: recombinant CYP2C9, luciferin-H luminescence, 60 min; series mostly up to 57.1 µM; further: nearly all actives have a fitted effect of over 60% in size; further: potency means the concentration at half of the fitted maximal effect
# Procedure, shortened: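 CYP2C9 deoxyluciferin hydroxylation, 37C, 60 min with NADPH regeneration; 10nM enzyme, 100uM Luciferin-H (KM). Glo detection reagent stopped reaction; luminescence normalized to sulphaphenazole (57uM) full inhibition.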
# [16] = qHTS Assay for Identification of Small Molecule Agonists for Hypoxia Response Element Signaling Pathway (AID 914; active means well fitted activation curve with a large enough effect in the signal ratio, with a control signal flat, not every such curve was filed as active; the % refers to the signal ratio; further: % of control where 0% means no effect); details: ME-180 (cervical carcinoma) HRE-bla reporter, beta-lactamase ratio, CoCl2, 17 h; activation: active compounds read high
# Procedure, shortened: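 qHTS titration; ME-180 HRE-bla cells; EC50 CoCl2 co-treatment, 17 h at 37 degrees Celsius; CCF4 dye, ex 405nm, em 460nm and 530nm; %Activity from ratio; AC50.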
# [17] = molecular target: Cytochrome P450 3A4 (Homo sapiens) (UniProt P08684); test: qHTS Assay for Inhibitors and Substrates of Cytochrome P450 3A4 (AID 884); details: recombinant CYP3A4, Luciferin-PPXE luminescence; series mostly up to 57.1 µM; further: potency means the concentration at half of the fitted maximal effect; nearly all actives have a fitted effect of over 50% in size
# Procedure, shortened: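 20 nM human CYP3A4 with 25 uM Luciferin-PPXE (at KM) in 200 mM KPO4, preincubated 10 min with compound; NADPH regeneration started a 60 min RT reaction. Luciferin detected by luminescence, normalized to 57 uM ketoconazole as full inhibition.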
# [18] = molecular target: Cytochrome P450 2C19 (Homo sapiens) (UniProt P33261); test: qHTS Assay for Inhibitors and Substrates of Cytochrome P450 2C19 (AID 899); details: recombinant CYP2C19, luciferin-H EGE luminescence; series mostly up to 57.1 µM; further: potency means the concentration at half of the fitted maximal effect; nearly all actives have a fitted effect of over 60% in size
# Procedure, shortened: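 In 50mM KPO4, the reaction held 5nM enzyme and KM-level (10uM) Luciferin-H EGE; it ran 60 min at 37C after NADPH regeneration and a 10 min compound preincubation. Luminescence values were scaled to 57uM ketoconazole as complete inhibition.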
# [19] = molecular target: Cytochrome P450 2D6 (Homo sapiens) (UniProt P10635); test: qHTS Assay for Inhibitors and Substrates of Cytochrome P450 2D6 (AID 891); details: recombinant CYP2D6, luciferin-ME EGE luminescence; series mostly up to 57.1 µM; further: potency means the concentration at half of the fitted maximal effect; nearly all actives have a fitted effect of over 60% in size
# Procedure, shortened: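 Human CYP2D6 (5 nM) with 30 uM Luciferin-ME EGE (at Km) in 100 mM KPO4, compound preincubated 10 min, then NADPH regeneration system for 60 min at room temperature. Luciferin read by luminescence; normalized to 1.43 uM quinidine.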
# Chain of Glucocorticoid receptor (Homo sapiens) (P04150 whole entry, looked up, the tested form may be a part): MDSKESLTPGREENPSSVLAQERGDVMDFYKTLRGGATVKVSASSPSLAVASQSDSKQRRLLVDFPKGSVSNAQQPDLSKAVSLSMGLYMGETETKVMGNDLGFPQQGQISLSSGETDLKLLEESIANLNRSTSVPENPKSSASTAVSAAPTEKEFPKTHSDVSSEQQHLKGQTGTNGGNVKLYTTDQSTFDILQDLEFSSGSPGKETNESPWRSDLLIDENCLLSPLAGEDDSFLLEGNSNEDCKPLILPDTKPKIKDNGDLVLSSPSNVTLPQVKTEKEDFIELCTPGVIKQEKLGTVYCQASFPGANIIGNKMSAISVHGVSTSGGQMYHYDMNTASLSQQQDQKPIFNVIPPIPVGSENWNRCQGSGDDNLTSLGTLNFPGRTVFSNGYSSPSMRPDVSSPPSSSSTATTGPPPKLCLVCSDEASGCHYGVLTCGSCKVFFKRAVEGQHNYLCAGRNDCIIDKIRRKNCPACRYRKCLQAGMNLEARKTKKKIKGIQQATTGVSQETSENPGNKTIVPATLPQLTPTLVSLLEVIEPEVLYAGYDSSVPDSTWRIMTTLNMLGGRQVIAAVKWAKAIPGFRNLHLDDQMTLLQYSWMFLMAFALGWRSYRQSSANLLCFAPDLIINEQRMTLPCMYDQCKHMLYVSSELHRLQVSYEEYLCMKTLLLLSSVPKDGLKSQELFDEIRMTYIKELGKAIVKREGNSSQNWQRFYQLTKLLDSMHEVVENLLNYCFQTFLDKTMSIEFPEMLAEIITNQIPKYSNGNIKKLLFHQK
# Chain of Ubiquitin carboxyl-terminal hydrolase 1 (Homo sapiens) (O94782 whole entry, looked up): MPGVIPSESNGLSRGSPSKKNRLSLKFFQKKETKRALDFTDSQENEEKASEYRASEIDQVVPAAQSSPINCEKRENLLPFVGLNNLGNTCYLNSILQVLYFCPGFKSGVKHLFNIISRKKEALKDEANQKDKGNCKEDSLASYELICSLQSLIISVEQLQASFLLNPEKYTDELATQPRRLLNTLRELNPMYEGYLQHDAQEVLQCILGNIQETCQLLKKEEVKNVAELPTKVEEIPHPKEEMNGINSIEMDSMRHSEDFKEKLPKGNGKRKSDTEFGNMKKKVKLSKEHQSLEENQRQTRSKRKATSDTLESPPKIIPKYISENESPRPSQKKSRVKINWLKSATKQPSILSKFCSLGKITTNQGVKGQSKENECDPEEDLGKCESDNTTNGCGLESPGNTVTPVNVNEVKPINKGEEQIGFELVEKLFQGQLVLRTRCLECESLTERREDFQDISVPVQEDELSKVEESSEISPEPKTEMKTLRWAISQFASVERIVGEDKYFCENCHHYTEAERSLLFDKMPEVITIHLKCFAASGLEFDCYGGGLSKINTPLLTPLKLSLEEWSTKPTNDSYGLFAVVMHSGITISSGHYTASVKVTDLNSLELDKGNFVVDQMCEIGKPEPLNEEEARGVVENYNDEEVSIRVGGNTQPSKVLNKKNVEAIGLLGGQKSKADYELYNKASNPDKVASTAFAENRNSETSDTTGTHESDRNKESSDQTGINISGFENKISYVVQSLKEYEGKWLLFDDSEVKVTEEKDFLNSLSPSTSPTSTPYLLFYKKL
# Chain of 3',5'-cyclic-AMP phosphodiesterase 4B (Homo sapiens) (Q07343 whole entry, looked up): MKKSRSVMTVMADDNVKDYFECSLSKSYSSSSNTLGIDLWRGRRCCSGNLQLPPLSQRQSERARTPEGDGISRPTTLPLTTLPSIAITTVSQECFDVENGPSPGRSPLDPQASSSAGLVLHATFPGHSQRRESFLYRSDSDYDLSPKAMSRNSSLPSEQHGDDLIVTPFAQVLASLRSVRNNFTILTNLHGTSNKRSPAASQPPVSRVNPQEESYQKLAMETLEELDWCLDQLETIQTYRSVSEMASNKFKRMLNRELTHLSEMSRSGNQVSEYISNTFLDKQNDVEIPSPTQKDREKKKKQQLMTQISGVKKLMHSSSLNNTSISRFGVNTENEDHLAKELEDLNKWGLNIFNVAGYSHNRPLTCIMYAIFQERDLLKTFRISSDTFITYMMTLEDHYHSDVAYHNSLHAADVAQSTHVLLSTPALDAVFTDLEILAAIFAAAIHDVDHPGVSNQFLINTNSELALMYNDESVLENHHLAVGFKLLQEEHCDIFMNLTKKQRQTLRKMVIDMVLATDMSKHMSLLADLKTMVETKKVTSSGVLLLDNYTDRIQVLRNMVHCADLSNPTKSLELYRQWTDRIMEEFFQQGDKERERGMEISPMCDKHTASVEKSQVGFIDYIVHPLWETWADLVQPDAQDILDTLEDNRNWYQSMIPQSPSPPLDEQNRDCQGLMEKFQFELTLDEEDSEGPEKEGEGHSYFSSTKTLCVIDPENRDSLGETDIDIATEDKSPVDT
# Chain of Dual specificity protein kinase CLK4 (Homo sapiens) (Q9HAZ1 whole entry, looked up): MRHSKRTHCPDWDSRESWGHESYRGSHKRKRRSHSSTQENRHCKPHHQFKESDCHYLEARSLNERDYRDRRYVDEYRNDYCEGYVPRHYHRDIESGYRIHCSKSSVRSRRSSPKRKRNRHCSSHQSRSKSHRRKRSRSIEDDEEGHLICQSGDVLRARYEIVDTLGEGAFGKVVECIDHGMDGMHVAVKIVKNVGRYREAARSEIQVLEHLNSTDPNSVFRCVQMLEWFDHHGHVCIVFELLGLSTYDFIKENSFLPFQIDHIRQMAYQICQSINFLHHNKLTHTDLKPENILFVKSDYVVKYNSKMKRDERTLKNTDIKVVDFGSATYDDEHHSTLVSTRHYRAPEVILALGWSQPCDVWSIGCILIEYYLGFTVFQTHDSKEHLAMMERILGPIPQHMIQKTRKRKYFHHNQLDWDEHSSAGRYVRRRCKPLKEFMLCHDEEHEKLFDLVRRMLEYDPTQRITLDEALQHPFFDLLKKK
# Chain of Cytochrome P450 3A4 (Homo sapiens) (P08684 whole entry, looked up): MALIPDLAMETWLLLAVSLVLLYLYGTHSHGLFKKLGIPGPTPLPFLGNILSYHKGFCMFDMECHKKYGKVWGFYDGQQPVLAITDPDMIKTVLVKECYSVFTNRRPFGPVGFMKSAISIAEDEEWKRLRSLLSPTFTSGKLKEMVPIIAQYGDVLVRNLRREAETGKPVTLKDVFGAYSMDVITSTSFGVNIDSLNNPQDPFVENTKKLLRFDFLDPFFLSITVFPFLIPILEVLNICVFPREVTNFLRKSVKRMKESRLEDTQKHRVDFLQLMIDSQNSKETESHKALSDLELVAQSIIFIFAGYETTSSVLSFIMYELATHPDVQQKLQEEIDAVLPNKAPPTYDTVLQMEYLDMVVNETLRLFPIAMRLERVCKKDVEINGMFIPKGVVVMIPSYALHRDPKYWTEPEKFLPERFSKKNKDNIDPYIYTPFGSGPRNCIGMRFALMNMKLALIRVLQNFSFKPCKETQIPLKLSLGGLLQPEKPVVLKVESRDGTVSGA
# Chain of Cytochrome P450 1A2 (Homo sapiens) (P05177 whole entry, looked up): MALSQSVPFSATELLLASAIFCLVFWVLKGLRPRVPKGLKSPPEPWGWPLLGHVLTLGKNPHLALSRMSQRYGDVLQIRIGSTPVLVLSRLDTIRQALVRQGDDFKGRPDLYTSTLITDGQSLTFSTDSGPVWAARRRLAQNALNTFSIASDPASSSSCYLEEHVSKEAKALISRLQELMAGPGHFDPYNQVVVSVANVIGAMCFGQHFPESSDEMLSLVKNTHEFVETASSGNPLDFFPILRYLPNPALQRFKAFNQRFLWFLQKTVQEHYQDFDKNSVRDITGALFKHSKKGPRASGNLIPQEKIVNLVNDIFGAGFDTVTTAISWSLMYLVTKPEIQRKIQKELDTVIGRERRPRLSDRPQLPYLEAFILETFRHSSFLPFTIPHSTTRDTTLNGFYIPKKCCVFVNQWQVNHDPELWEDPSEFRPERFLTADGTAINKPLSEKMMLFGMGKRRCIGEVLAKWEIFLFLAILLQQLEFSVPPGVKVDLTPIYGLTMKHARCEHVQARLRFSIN
# Chain of Cytochrome P450 2C19 (Homo sapiens) (P33261 whole entry, looked up): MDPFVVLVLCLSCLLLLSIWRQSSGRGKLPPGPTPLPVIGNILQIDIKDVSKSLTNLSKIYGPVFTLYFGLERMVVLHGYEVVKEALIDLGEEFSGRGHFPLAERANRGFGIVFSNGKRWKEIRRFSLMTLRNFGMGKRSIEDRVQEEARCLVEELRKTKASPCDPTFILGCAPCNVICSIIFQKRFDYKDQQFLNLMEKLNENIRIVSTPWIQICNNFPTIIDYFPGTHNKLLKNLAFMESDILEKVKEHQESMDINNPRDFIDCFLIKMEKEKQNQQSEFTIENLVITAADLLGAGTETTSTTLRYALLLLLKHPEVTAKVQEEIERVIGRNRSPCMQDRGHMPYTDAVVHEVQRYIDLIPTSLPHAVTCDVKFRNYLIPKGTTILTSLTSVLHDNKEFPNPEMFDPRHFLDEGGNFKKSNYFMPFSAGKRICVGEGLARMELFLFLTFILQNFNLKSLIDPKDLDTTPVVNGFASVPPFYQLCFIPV
# Chain of Lysosomal acid glucosylceramidase (Homo sapiens) (P04062 whole entry, looked up): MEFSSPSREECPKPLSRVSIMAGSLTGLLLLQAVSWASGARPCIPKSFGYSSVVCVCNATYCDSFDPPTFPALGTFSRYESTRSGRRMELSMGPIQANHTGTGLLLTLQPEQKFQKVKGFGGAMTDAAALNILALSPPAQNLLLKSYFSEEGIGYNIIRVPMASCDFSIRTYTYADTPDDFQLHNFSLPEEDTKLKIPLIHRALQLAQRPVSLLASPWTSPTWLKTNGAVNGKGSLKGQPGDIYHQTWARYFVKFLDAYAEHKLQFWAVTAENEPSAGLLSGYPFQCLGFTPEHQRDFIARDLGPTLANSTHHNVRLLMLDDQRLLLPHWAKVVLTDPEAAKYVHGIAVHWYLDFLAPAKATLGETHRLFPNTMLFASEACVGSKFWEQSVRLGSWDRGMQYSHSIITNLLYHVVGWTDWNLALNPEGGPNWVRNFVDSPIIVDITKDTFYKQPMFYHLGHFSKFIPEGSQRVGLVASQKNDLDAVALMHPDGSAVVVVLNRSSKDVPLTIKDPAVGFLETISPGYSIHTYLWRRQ
Structure (SMILES),Potency [1],"activity change, negative = inhibition [2]","activity change, negative = inhibition [3]","activity, negative = inhibition [4]",Potency [5],Potency [6],Potency [7],Potency [8],Potency [9],Potency [10],outcome [11],Potency [12],Potency [13],Potency [14],"activity change, negative = inhibition [15]",activation [16],Potency [17],Potency [18],Potency [19],Potency [15]
CN(C)C(=O)c1ccc(-c2cncnc2N(C)Cc2ccco2)cc1,> 11.4 µM,-9.99%,-12.8%,3.83%,> 46 µM,> 46 µM,inactive,inactive,inactive,inactive,inactive,–,–,–,–,–,–,–,–,–
N#Cc1ccccc1-c1ccc2ncnc(NCCN3CCOCC3)c2c1,> 11.4 µM,1.67%,-6.3%,0.199%,> 46 µM,> 46 µM,inactive,inactive,–,inactive,inactive,10 µM (active),inactive,inactive,–,–,–,–,–,–
CS(=O)(=O)Nc1cccc(-c2cc(Nc3ccccc3)ncn2)c1,> 11.4 µM,-27.9%,10.9%,3.87%,> 46 µM,> 46 µM,inactive,inactive,35.5 µM (active),inactive,inactive,0.398 µM (active),inactive,–,56.3% [at 2.29 µM],-13.8%,–,–,–,–
CC(=O)NCCNc1nc(-c2cccc(NS(C)(=O)=O)c2)nc2ccccc12,> 11.4 µM,-17.6%,-1.12%,-3.86%,> 46 µM,> 46 µM,inactive,inactive,–,inactive,inactive,15.8 µM (active),inactive,inactive,–,–,–,–,–,–
N#Cc1cccc(-c2nccc(NCc3cccnc3)n2)c1,> 11.4 µM,–,16.5%,0.752%,> 46 µM,> 46 µM,inactive,–,14.1 µM (active),inactive,inactive,0.251 µM (active),inactive,–,–,–,0.794 µM (active),–,–,–
CNc1nc(-c2cccc(C#N)c2)nc2ccccc12,> 11.4 µM,-15.2%,2.31%,6.92%,> 46 µM,> 46 µM,inactive,inactive,11.2 µM (active),inactive,inactive,0.0794 µM (active),inactive,–,–,–,–,7.94 µM (active),–,–
COc1ccccc1-c1cncnc1NCc1ccccc1,> 11.4 µM,4.35%,-17.9%,-7.05%,> 46 µM,> 46 µM,inactive,inactive,–,inactive,inactive,12.6 µM (active),inactive,inactive,–,–,0.251 µM (active),–,–,–
CN(C)C(=O)c1ccc(-c2ccc3ncnc(N4CCOCC4)c3c2)cc1,> 11.4 µM,-25.6%,11.5%,-8.9%,> 46 µM,> 46 µM,inactive,inactive,–,inactive,inactive,inactive,inactive,inactive,–,–,–,–,–,–
COCCNc1nc(-c2c(C)noc2C)nc2ccccc12,> 11.4 µM,1.66%,22.9%,17.6%,> 46 µM,> 46 µM,inactive,inactive,–,inactive,inactive,0.126 µM (active),inactive,inactive,–,–,–,–,–,–
COc1ccc2[nH]cc(CCNc3ncncc3-c3cccnc3)c2c1,> 11.4 µM,9.96%,3.23%,2.25%,> 46 µM,> 46 µM,inactive,inactive,–,inactive,inactive,0.316 µM (active),inactive,inactive,–,–,0.794 µM (active),3.16 µM (active),–,–
CN(Cc1ccco1)c1ccnc(-c2cccnc2)n1,> 11.4 µM,16.2%,-13.4%,17.8%,> 46 µM,> 46 µM,inactive,inactive,–,inactive,inactive,0.794 µM (active),inactive,inactive,–,–,–,6.31 µM (active),7.94 µM (active),–
COc1ccc2[nH]cc(CCNc3nc(-c4ccc(N(C)C)cc4)nc4ccccc34)c2c1,–,–,–,–,> 46 µM,> 46 µM,–,–,28.2 µM (active),inactive,inactive,1.26 µM (active),inactive,inactive,–,–,2.51 µM (active),7.94 µM (active),7.94 µM (active),0.398 µM (active)
CC(=O)NCCNc1ccnc(-c2ccccc2C)n1,> 11.4 µM,12.2%,6.08%,8.94%,> 46 µM,> 46 µM,inactive,inactive,–,inactive,inactive,3.98 µM (active),inactive,inactive,–,–,–,–,–,–
